Hit rate of the full screen: of about 210,000 compounds, about 5,900 (2.8%) were called active. Another 5% or so got no clear call; they are omitted. Calls come from the whole dose curve; as a rule, active = well fitted activation curve with a large enough effect; inconclusive = small, poorly fitted or top-dose-only effect; inactive = no such curve, though single readings can be large or run the other way. The full list was thinned out, with actives kept by preference.
experiment: qHTS Assay for Enhancers of SMN2 Splice Variant Expression; details: HEK293 SMN2-luciferase splicing reporter, luminescence, 30-36 h; series mostly up to 46.1 µM; note: nearly all actives have a fitted effect of over 55% in size; for Activity change, positive = activation: % of control where 0% means no effect
In short: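 HEK293 cells carry an SMN2 minigene-luciferase reporter in which exon 7 inclusion puts luciferase in frame. Cells were seeded at 2000 cells/well, attached for 10-12 hours, then exposed to compounds for 30-36 hours at 37C before ONE-Glo luminescence.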
Potency is the fitted concentration of half-maximal effect.

Potency, active:
Cc1ccc2nc(-c3ccc(NC(=O)CN(C)S(=O)(=O)c4ccccc4)cc3)sc2c1 1 µM
CC(C)(C)c1ccc(/C=C/C(=O)Nc2ncccn2)cc1 22.4 µM
Cc1ccc(C(=O)Nc2ccc(C)c(S(=O)(=O)N(C)C)c2)s1 12.6 µM
Cc1nn(C)cc1CNC(=O)Nc1ccc(Cl)cc1 15.8 µM
O=C(Nc1nc2ccccc2s1)c1ccc2c(c1)OCO2 0.355 µM
Cc1csc(NC(=O)Nc2ccccc2[N+](=O)[O-])n1 5.62 µM
O=C(NCc1ccc(F)cc1)c1ccc2nc(N3CCCCC3)sc2c1 4.47 µM
COc1cccc(C(=O)Nc2ccc(N3CCCC3)cc2)c1 8.91 µM
O=C(Nc1cc2ccccc2oc1=O)C1CCCCC1 4.47 µM
CCOc1cccc(C(=O)Nc2nnc(-c3cccs3)s2)c1 12.6 µM
Cc1ccc(NC(=O)Nc2ccc3oc(C)nc3c2)cc1 11.2 µM
CC(C)(C)NC(=O)CSC(=Nc1ccccc1F)NC#N 20 µM
c1ccc(Nc2nc(-c3ccncc3)cs2)nc1 12.6 µM
COc1ccccc1NC(=O)c1ccc(C)s1 12.6 µM
Cc1ccc(S(=O)(=O)NCC(=O)N(CC(=O)NC2CCCCC2)Cc2ccco2)cc1 20 µM
COc1cccc(/C=C/C(=O)Nc2ccc3c(c2)OCCO3)c1 11.2 µM
COc1ccc(-c2csc(NC(=O)COC(=O)Cc3ccc(Cl)cc3Cl)n2)cc1 11.2 µM
Cc1ccccc1C(=O)Nc1ccc(N2CCCCCC2)cc1 12.6 µM
CC(=C/c1ccccc1)/C=N/NC(=O)c1cc(C)oc1C 15.8 µM
O=C(NCCc1c[nH]c2ccccc12)c1cc2ccccc2oc1=O 17.8 µM
CN(C)c1ccnc2sc(C(=O)c3ccccc3)c(N)c12 14.1 µM

Potency, inactive:
Fc1cccc(-n2ncc3c2ncn2nc(-c4ccccc4Cl)nc32)c1
O=C(NCc1ccccn1)c1c(O)c2c([nH]c1=O)CCCC2
CCCNC(=O)C(CC)n1nc(CC)n2c(cc3oc(C)cc32)c1=O (centres undefined)
O=C(Nc1ccc(OC(F)(F)F)cc1)C1CCCN(S(=O)(=O)c2ccc(Br)s2)C1 (centres undefined)
COc1ccc(/C=C/C(=O)Nc2cccnc2)cc1OC
Cc1nn(Cc2ccccc2)c(Cl)c1C(=O)OC1CCOC1=O (centres undefined)
Cn1c(=O)c(C(=O)O)nn(-c2ccccc2)c1=O
Cc1nnc(NCc2ccccc2)c2c1nnn2Cc1ccc(F)cc1
COc1ccc(-c2noc(CSc3nnc(-c4ccccc4)n3-c3ccc(F)cc3)n2)c(OC)c1
COc1ccc(Cc2nc(-c3ccccn3)no2)cc1OC
CCOC(=O)c1ccc(NC(=O)Cn2c(=O)n(-c3ccc(C)cc3)c(=O)c3c2cnn3C)cc1
Cc1cnc(C(=O)OCC(=O)N2CCc3ccccc32)cn1
O=C(CSc1oc(-c2ccco2)nc1S(=O)(=O)c1ccc(Cl)cc1)c1ccccc1
Cc1ccc(SCCC(=O)Nc2cc(C)on2)cc1
O=C(NC1CCN(Cc2ccccc2)CC1)c1ccc(Cn2c(=O)c3ccccc3n(Cc3cccc(F)c3)c2=O)cc1
O=C(NCc1cccs1)c1ccc2c(c1)ncn2C1CCCC1
Cc1ccnc(N2CCCC(C(=O)Nc3cc(F)ccc3C)C2)n1 (centres undefined)
O=C(Nc1nc2ccc(F)cc2s1)c1nc(SCc2ccccc2F)ncc1Cl
CN(Cc1ccccc1)C(=O)c1cc2c(=O)n(C)c3ccccc3c2s1
Nc1nc(NCCCN2CCOCC2)nc(Nc2ccccc2)c1[N+](=O)[O-]
CCCCCCn1nnc2sc(-c3ccccc3)cc2c1=O
Cc1nc2ccc(S(=O)(=O)NC(C(=O)NCc3ccccc3Cl)C(C)C)cc2s1 (centres undefined)
Cc1cccc2c1-c1sc(C(=O)Nc3ccc(F)cc3F)cc1CO2
CCc1nn(CC(=O)N2CCN(c3cccc(C(F)(F)F)c3)CC2)c(=O)c2cc3occc3n12
CC1CCN(C(=O)Cn2c(=O)n(-c3ccc(Cl)cc3)c(=O)c3c4c(sc32)CCC4)CC1
CCc1cc2c(cc3c(=O)n(CC(=O)N4CCN(c5cc(Cl)ccc5C)CC4)nc(CC)n32)s1
Cc1cnc(NC(=O)CSc2c(Cl)cccc2Cl)s1
CCOc1ccc(NC(=O)N(CC(C)C)CC(C)C)cc1
COC(=O)c1ccccc1NC(=O)Cn1c(=O)n(-c2cccc(C(F)(F)F)c2)c(=O)c2c(C)c(C)sc21
COc1ccc(N2CCN(C(=O)CSc3nc4cc(OC)c(OC)cc4cc3C#N)CC2)cc1
Cc1ccc(-n2nc(CO)c(C(=O)NCCc3ccccc3)n2)cc1
Cc1ccc(S(=O)(=O)Nc2ccccc2CNc2c(C)n(C)n(-c3ccccc3)c2=O)cc1
O=C(Nc1cccnc1Cl)c1cc(-c2cccc(Cl)c2)on1
COC(=O)c1ccc(CN2CCC(CO)(Cc3ccc(OC)cc3)CC2)cc1
O=C(Nc1cccnc1)c1ccc2c(c1)OCO2
CNC(=O)CSc1nnnn1-c1ccc(C)cc1C
CS(=O)(=O)NCc1ccc(C(=O)NCc2ccccc2)cc1
COC(=O)c1ccc(NC(=O)c2cccc3c2C(=O)N(C2CCCCC2)C3)cc1
Cc1cccc(NC(=O)CSc2nc3c(oc4ccccc43)c(=O)n2-c2ccc(F)cc2)c1
Cc1ccc(Cl)cc1N1CCN(C(=O)C2CCC(CNS(=O)(=O)c3cccs3)CC2)CC1 (centres undefined)
COc1ccc2nc(Nc3nc4ccc(NC(C)=O)cc4s3)sc2c1
O=C(NCc1ccccn1)Nc1ccc(F)cc1
N#Cc1ccc(-c2cccs2)nc1SCc1ccc(Br)cc1
COc1cc(OC)cc(-c2nc3nc(C)c(CCC(=O)Nc4ccccc4)c(C)n3n2)c1
Fc1ccc2c(c1)C(c1cccnc1)=NNC(c1cccs1)=N2
Cc1ccc(C)c(CN2C(=O)c3ccccc3S(=O)c3ccc(C(=O)N4CCOCC4)cc32)c1 (centres undefined)
COc1ccc(CNc2nc(-c3ccc(Cl)cc3)nn2C(=O)c2ccccc2)cc1
CSCCC(NS(=O)(=O)c1ccc2c(c1)oc(=O)n2C)C(=O)NCc1ccccc1 (centres undefined)
CCOC(=O)c1ccc(-c2ccc(/C=C(\C#N)C(=O)Nc3ccc(OCC)cc3)o2)cc1
Cc1ccc(NC(=O)CN2C(=O)CC(C)Sc3ccccc32)c(C)c1 (centres undefined)
O=C(COc1ccc(Cl)cc1)N(Cc1ccco1)Cc1ccco1
Cc1cccc(C(=O)N2CCCN(C(=O)c3cccc(C)c3)CC2)c1
CCNC(=O)CSc1nc(-c2ccccc2)cs1
COc1ccc(C2=NOC3(CC(=O)N(c4ccc(C)cc4)C3=O)C2)cc1 (centres undefined)
O=C(CN1C(=O)COc2ccc(S(=O)(=O)N3CCCCCC3)cc21)N1CCN(c2cccc(C(F)(F)F)c2)CC1
COc1ccc(-c2nnco2)cc1OC
CCOC(=O)c1oc2ccc(S(=O)(=O)n3nc(-c4ccccc4OC)cc3N)cc2c1C
O=C(Cn1c(=O)n(-c2ccc(F)cc2)c(=O)c2sccc21)Nc1cccc(C(F)(F)F)c1
Cc1ccccc1-n1c(=O)c2ccccc2n(Cc2ccc(F)cc2)c1=O
COc1ccc(-c2c(C)nn3c(N4CCC(C(=O)NCCC(C)C)CC4)cc(C)nc23)cc1OC
CC(C)c1ccc(NS(=O)(=O)c2ccc3[nH]cc(C(=O)NC4CCCC4)c(=O)c3c2)cc1
CCOc1ccc(S(=O)(=O)c2cn(Cc3ccc(OC)cc3)c3ccc(F)cc3c2=O)cc1
O=C(/C=C/c1ccc2c(c1)OCO2)NCc1ccc(F)cc1
NS(=O)(=O)c1cc(C(=O)NCCOc2ccccc2)c(Cl)cc1Cl
O=C(CCS(=O)(=O)c1ccccc1)Nc1nc2c(s1)CCCC2
C/C(=N\NS(=O)(=O)c1ccc(Br)cc1)c1cccs1
CCN1CCc2nc3sc(C(=O)Nc4ccccc4OC(F)(F)F)c(N)c3cc2C1
COc1ccc(NC(=O)c2ccccc2[N+](=O)[O-])cc1OC
O=c1c2cccnc2n(Cc2cccc(F)c2)c(=O)n1Cc1ccccc1Cl
Cc1ccc(-c2nc3cccc(C)n3c2Nc2ccc3c(c2)OCCO3)cc1
COCC(=O)N=Nc1c(O)[nH]c2ccccc12
Cn1cc([N+](=O)[O-])c(C(=O)Nc2cnn(Cc3ccc(F)cc3)c2)n1
C[N+](C)(C)CCNC(=O)c1c(O)c2c([nH]c1=O)CCCC2
CC(C)C(=O)OCC(=O)Nc1ccc2c(c1)CCC2
COc1cc(OC)cc(C(=O)Nc2c(C(=O)Nc3ccc(F)cc3)oc3ccccc23)c1
COc1ccc(N(C)C(=O)CCS(=O)(=O)c2cccc3nsnc23)cc1
O=C(c1ccco1)n1nc(-c2ccc(Cl)cc2)nc1NCc1ccccc1
CCCN1CCN(CCCNC(=O)CN2C(=O)COc3ccccc32)CC1
Cc1cccc(N2CCN(C(=O)c3ccc4c(c3)CCN4S(=O)(=O)c3ccccc3)CC2)c1C
c1ccc(-c2cn3cccnc3n2)cc1
Cc1ccc(S(=O)(=O)N(Cc2nc(-c3ccc(Cl)cc3)no2)C2CCCCC2)cc1
Cc1ccc(NC(=O)CN2CCC(C(N)=O)CC2)cc1[N+](=O)[O-]

Activity change, positive = activation, inactive:
Cc1nonc1C(=O)N/N=C/c1ccc(O)cc1 1.94% [at 1.84 µM]

Reference: PubChem BioAssay AID1458 (National Center for Advancing Translational Sciences (NCATS), 2008)
